{"source": "PubChem BioAssay (NCATS)", "note": "Results filed as inconclusive are left out. Unmarked numbers belong to inactive results. Active and inactive are the calls of the source. Calls follow the shape of the dose curve; as a rule, active = well fitted cell-killing curve with a large enough effect; inconclusive = small, poorly fitted or top-dose-only effect, or effect the other way; inactive = flat fitted curve, though single readings scatter. Potency is read from the fitted curve at half-maximal effect."}
{"assay": "Cell Viability - LYMP2-003 (AID 965);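 also: cells exposed to compounds for 24 h before reading; nearly all actives have a fitted effect of over 50% in size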;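 as to activity change, negative = cytotoxicity: 0% = DMSO only and full effect = 92 µM tetraoctylammonium bromide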", "conditions": "LYMP2-003 lymphoblastoid cell viability; series mostly up to 92.2 µM; activity change, negative = cytotoxicity: at the top concentration", "description": "NIH Chemical Genomics Center [NCGC]\nNIH Molecular Libraries Screening Centers Network [MLSCN]\nNational Institutes of Environmental Health Sciences [NIEHS]\nNational Toxicology Program [NTP]\nWe have developed a 1536-well cell-based assay for quantitative high throughput screening (qHTS) against a number of cell lines to determine in vitro cytotoxicity of small molecules. This particular assay uses a human lymphoblastoid cell line (LYMP2-003) purchased from Coriell Institute for Medical Research.\nNCGC Assay Protocol Summary:\nThe CellTiter-Glo luminescent cell viability assay (Promega) is a homogeneous method to measure the number of viable cells in culture. The end point readout of this assay is based on quantitation of intracellular ATP, an indicator of metabolic activity, using the luciferase reaction. Luciferase catalyzes the oxidation of beetle Luciferin to oxyluciferin and light in the presence of ATP. The luminescent signal is proportional to amount of ATP present.\nUsing the CellTiter-Glo luminescent cell viability assay, the amount of cellular ATP was measured in the lymphoblastoid cell line with complete culture medium following compound treatment for 24 hours. The assay was performed in opaque white Kalypsys 1536-well plates. In the screen, tetraoctylammonium bromide was used as positive control. Library compounds were measured for their ability to cause acute toxicity in the cell line, as reflected by a decrease in intracellular ATP levels, in a concentration-dependent manner. […] AC50 values were determined from concentration-response data modeled with the standard Hill equation.\nqHTS protocol for CellTiter Glo lymphoblastoid cellular assay\n[Step] [Parameter] [Value] [Description]\n1. Reagent; 5 uL; 2500 lymphoblastoid cells/well\n2. Time; 5 hr; 37 C incubation\n4. Controls; 23 nL; Tetraoctylammonium bromide 6.4pM to 92 uM\n5. Time; 24 hr; 37 C incubation\n6. Reagent; 5 uL; CellTiter Glo reagent\n7. Time; 30 min; Room Temperature\n8. Detection; Luminescence; Viewlux plate reader\nKeywords: cell viability, cytotoxicity, lymphoblastoid cell line, luminescence, NTPHTS, NTPHTS_NCGC, NIEHS, DSSTox, MLSMR, MLSCN, NIH Roadmap, qHTS, NCGC", "units": {"activity change, negative = cytotoxicity": "%"}}
{"smiles": "Clc1ccc(COC(Cn2ccnc2)c2ccc(Cl)cc2Cl)cc1", "note": "(stereo unspecified)", "activity change, negative = cytotoxicity": -29.2}
{"smiles": "CNCC(O)c1ccc(O)cc1", "note": "(stereo unspecified)", "activity change, negative = cytotoxicity": 9.53}
{"smiles": "OCCOc1ccccc1", "activity change, negative = cytotoxicity": 8.58}
{"smiles": "Oc1cccc2cccnc12", "Potency": "12.6 µM (active)"}
{"smiles": "Oc1ccc(Cl)cc1Cc1ccccc1", "activity change, negative = cytotoxicity": 17.4}
{"smiles": "Oc1ccccc1-c1ccccc1", "activity change, negative = cytotoxicity": 13.4}
{"smiles": "NCC(O)c1ccc(O)cc1", "note": "(stereo unspecified)", "activity change, negative = cytotoxicity": 6.23}
{"smiles": "c1ccc2c(c1)Nc1ccccc1S2", "activity change, negative = cytotoxicity": 2.39}
{"smiles": "N[C@@H](Cc1ccc(N(CCCl)CCCl)cc1)C(=O)O", "Potency": "31.6 µM (active)"}
{"smiles": "CCOP(=S)(OCC)Oc1cc(C)nc(C(C)C)n1", "activity change, negative = cytotoxicity": 5.93}
{"smiles": "CCCC(C)(COC(N)=O)COC(=O)NC(C)C", "note": "(stereo unspecified)", "activity change, negative = cytotoxicity": 15.9}
